Source: PubChem BioAssay (NCI)
This is part of a sample that, as a whole, favours compounds with a hit. Of some 79,000 tested, about 15% had one in any assay. Calls of active or inactive are those of the source. No stated cut-off is given here; in the data, active means growth inhibition above about 70%; inactive means the rest.

Columns and labels:
[1] = NCI Yeast Anticancer Drug Screen. Data for the wt2 strain (AID 169);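 further: 0% = growth of vehicle-treated yeast cultures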; details: S. cerevisiae wt2 strain growth inhibition, active compounds read high
Outline: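 The panel's yeast strains carry defined changes in DNA repair or cell cycle genes. Each strain is grown with compound, and growth loss is scored relative to vehicle.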

[2] = NCI Yeast Anticancer Drug Screen. Data for the mlh1 strain (AID 171);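 further: 0% = growth of vehicle-treated control cultures of the same strain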; details: S. cerevisiae mlh1 strain growth inhibition, active compounds read high
Outline: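 Inhibition values reflect reduced yeast growth in the presence of compound, referenced to vehicle controls, using a strain chosen for its alteration in DNA repair or cell cycle control.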

[3] = NCI Yeast Anticancer Drug Screen. Data for the sgs1 strain (AID 173);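 further: 0% = growth of vehicle-only control cultures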; details: S. cerevisiae sgs1 mutant, active compounds read high
Outline: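 Vehicle-treated cultures served as reference for growth inhibition of a yeast strain altered in DNA damage repair or cell cycle control after compound exposure.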

[4] = NCI Yeast Anticancer Drug Screen. Data for the mlh1 rad18 strain (AID 175); details: S. cerevisiae mlh1 rad18 strain growth inhibition, active compounds read high
Outline: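 Inhibition values reflect reduced growth of mutant yeast versus vehicle-treated controls following compound exposure; the mutations affect DNA damage repair.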

[5] = NCI Yeast Anticancer Drug Screen. Data for the rad18 strain (AID 177); details: S. cerevisiae rad18 mutant growth inhibition, active compounds read high
Outline: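 Steps: expose repair-mutant yeast to compound; measure growth; express as inhibition relative to vehicle control.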

[6] = NCI Yeast Anticancer Drug Screen. Data for the rad52 strain (AID 147);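 further: 0% = growth of vehicle-treated control cultures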; details: S. cerevisiae rad52 mutant growth inhibition, active compounds read high
Outline: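 Inhibition of yeast growth, referenced to vehicle controls, was the measured output for a strain with defective DNA damage repair.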

[7] = NCI Yeast Anticancer Drug Screen. Data for the wt1 strain (AID 149);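 further: 0% = growth of vehicle-treated wt1 cultures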; details: S. cerevisiae wt1 strain (SPY 50644) growth inhibition, active compounds read high
Outline: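 wt1 yeast, compound-treated; % growth inhibition vs vehicle control.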

[8] = NCI Yeast Anticancer Drug Screen. Data for the rad50EPP+ strain (AID 151);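 further: 0% = growth of vehicle-treated control cultures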; details: S. cerevisiae rad50 mutant strain, active compounds read high
Outline: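 Genetically defined yeast (rad50EPP+, DNA damage repair alteration) is grown with compound, and inhibition of growth is expressed relative to vehicle-treated controls.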

[9] = NCI Yeast Anticancer Drug Screen. Data for the mgt1 strain (AID 153); details: S. cerevisiae mgt1 mutant growth inhibition, active compounds read high
Outline: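 In the mgt1 strain, test compounds were added and growth inhibition was determined relative to vehicle-treated controls.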

[10] = NCI Yeast Anticancer Drug Screen. Data for the rad50 strain (AID 155);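 further: 0% = growth of vehicle-only cultures of the same strain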; details: S. cerevisiae rad50 strain growth inhibition, active compounds read high
Outline: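 Genetically altered yeast (DNA repair pathway); compound treatment; growth inhibition vs vehicle ctrl.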

[11] = NCI Yeast Anticancer Drug Screen. Data for the mec2-1 strain (AID 157); details: S. cerevisiae mec2-1 strain, active compounds read high
Outline: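 Each compound was tested on mec2-1 yeast, a strain altered in DNA damage repair or cell cycle control. Growth inhibition is reported relative to vehicle.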

[12] = NCI Yeast Anticancer Drug Screen. Data for the rad14 strain (AID 159);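 further: 0% = growth of vehicle-treated control cultures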; details: S. cerevisiae rad14 strain growth inhibition, active compounds read high
Outline: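 Test compounds were applied to a repair-deficient yeast strain. Its growth was then compared with that of cultures given vehicle alone, and inhibition was expressed relative to those controls.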

[13] = NCI Yeast Anticancer Drug Screen. Data for the sgs1 mgt1 strain (AID 161);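 further: 0% = growth of cultures given vehicle only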; details: S. cerevisiae sgs1 mgt1 strain, active compounds read high
Outline: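 Genetically altered yeast, compound exposure, growth inhibition relative to vehicle.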

[14] = NCI Yeast Anticancer Drug Screen. Data for the CLN2oe strain (AID 163);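 further: 0% = growth of vehicle-only control cultures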; details: S. cerevisiae CLN2oe strain, active compounds read high
Outline: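 First, the altered yeast strain was treated with each compound; second, its growth was measured; finally, inhibition was derived by comparison with vehicle controls.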

[15] = NCI Yeast Anticancer Drug Screen. Data for the cln2 rad14 strain (AID 165);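 further: 0% = growth equal to vehicle treated cultures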; details: S. cerevisiae cln2 rad14 strain, active compounds read high
Outline: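 Test compounds were added to cln2 rad14 yeast cultures; inhibition of growth was then determined by comparison with vehicle treatment.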

[16] = NCI Yeast Anticancer Drug Screen. Data for the bub3 strain (AID 167); details: S. cerevisiae bub3 mutant strain, active compounds read high
Outline: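 Yeast carrying a defined mutation is treated with each compound, and growth is compared with that of vehicle-exposed cells to give inhibition.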

[17] = at 5.0 µM (retest, dose inferred, filed as 0.5)
[18] = at 50.0 µM (retest, dose inferred, filed as 5.0)

Measured: growth inhibition

CC1SC2(C(=O)Nc3ccc(Cl)cc32)N(c2ccc(Cl)cc2)C1=O (stereo unspecified)
inactive: [1]; at 1.2 µM -4% | [1]; at 3.7 µM -5% | [1]; at 11.0 µM -3% | [2]; at 1.2 µM -1% | [2]; at 3.7 µM -1% | [2]; at 11.0 µM 12% | [3]; at 1.2 µM -2% | [3]; at 3.7 µM 0% | [3]; at 11.0 µM 12% | [4]; [17] 8% | [4]; [18] -4% | [5]; at 1.2 µM -41% | [5]; at 3.7 µM 11% | [5]; at 11.0 µM 35%
active: [1]; at 33.0 µM 98% | [1]; at 100.0 µM 98% | [2]; at 33.0 µM 97% | [2]; at 100.0 µM 93% | [3]; at 33.0 µM 98% | [3]; at 100.0 µM 94% | [4]; at 50.0 µM 99.5% | [5]; at 33.0 µM 97% | [5]; at 100.0 µM 81%

O=C(/C=C/c1cc(Cl)cc(Cl)c1O)c1cccc(O)c1
active: [6]; at 11.0 µM 80% | [6]; at 33.0 µM 98% | [6]; at 100.0 µM 99% | [7]; at 33.0 µM 98% | [7]; at 100.0 µM 97% | [8]; at 3.7 µM 70% | [8]; at 11.0 µM 86% | [8]; at 33.0 µM 97% | [8]; at 100.0 µM 97% | [9]; at 11.0 µM 89% | [9]; at 33.0 µM 99% | [9]; at 100.0 µM 98% | [10]; at 33.0 µM 97% | [10]; [18] 97% | [10]; at 50.0 µM 94% | [10]; at 100.0 µM 97% | [11]; at 11.0 µM 85% | [11]; at 33.0 µM 99% | [11]; [18] 99% | [11]; at 50.0 µM 95.2% | [11]; at 100.0 µM 98% | [12]; at 11.0 µM 96% | [12]; at 33.0 µM 98% | [12]; at 100.0 µM 97% | [13]; [18] 95% | [13]; at 50.0 µM 94% | [14]; at 11.0 µM 74% | [14]; at 33.0 µM 98% | [14]; at 100.0 µM 98% | [15]; [18] 98% | [15]; at 50.0 µM 91.5% | [16]; at 33.0 µM 97% | [16]; [18] 97% | [16]; at 50.0 µM 93.2% | [16]; at 100.0 µM 97% | [1]; at 11.0 µM 89% | [1]; at 33.0 µM 98% | [1]; at 100.0 µM 98% | [2]; at 11.0 µM 80% | [2]; at 33.0 µM 98% | [2]; at 100.0 µM 98% | [4]; [18] 97% | [4]; at 50.0 µM 92.7% | [5]; at 33.0 µM 98% | [5]; at 100.0 µM 98%
inactive: [6]; at 1.2 µM 37% | [6]; at 3.7 µM 36% | [7]; at 1.2 µM 4% | [7]; at 3.7 µM 6% | [7]; at 11.0 µM 50% | [8]; at 1.2 µM 66% | [9]; at 1.2 µM 14% | [9]; at 3.7 µM 25% | [10]; at 1.2 µM 1% | [10]; at 3.7 µM 16% | [10]; [17] 14% | [10]; at 11.0 µM 67% | [11]; at 1.2 µM -19% | [11]; at 3.7 µM 0% | [11]; [17] -9% | [12]; at 1.2 µM 31% | [12]; at 3.7 µM 48% | [13]; [17] 6% | [14]; at 1.2 µM 9% | [14]; at 3.7 µM 23% | [15]; [17] 29% | [16]; at 1.2 µM -12% | [16]; at 3.7 µM -11% | [16]; [17] 38% | [16]; at 11.0 µM 39% | [1]; at 1.2 µM 29% | [1]; at 3.7 µM 27% | [2]; at 1.2 µM 0% | [2]; at 3.7 µM 21% | [4]; [17] 46% | [5]; at 1.2 µM 14% | [5]; at 3.7 µM 13% | [5]; at 11.0 µM 56%
